Measured values taken from PubChem BioAssay (NCATS).
Inconclusive results are not listed. Calls of active or inactive are those of the source. The call rests on the fitted dose curve; in most records, active means well fitted curve in the direction sought with a large enough effect; inconclusive means small, poorly fitted or top-dose-only effect, or another doubt; inactive means no such curve, though single readings can be large; an effect the other way counts as inactive or inconclusive.

Experiments:
[1] = biological target: ATP-dependent 6-phosphofructokinase (Trypanosoma brucei brucei) (UniProt O15648); assay: qHTS Assay to Find Inhibitors of T. brucei phosphofructokinase: hit validation (AID 492961);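 further: luminescence reports ADP formed as PFK phosphorylates fructose-6-phosphate with ATP; on the % scale 0 is the no-effect control and ±100 the full control effect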
Chain of ATP-dependent 6-phosphofructokinase (Trypanosoma brucei brucei) (O15648 whole entry, looked up): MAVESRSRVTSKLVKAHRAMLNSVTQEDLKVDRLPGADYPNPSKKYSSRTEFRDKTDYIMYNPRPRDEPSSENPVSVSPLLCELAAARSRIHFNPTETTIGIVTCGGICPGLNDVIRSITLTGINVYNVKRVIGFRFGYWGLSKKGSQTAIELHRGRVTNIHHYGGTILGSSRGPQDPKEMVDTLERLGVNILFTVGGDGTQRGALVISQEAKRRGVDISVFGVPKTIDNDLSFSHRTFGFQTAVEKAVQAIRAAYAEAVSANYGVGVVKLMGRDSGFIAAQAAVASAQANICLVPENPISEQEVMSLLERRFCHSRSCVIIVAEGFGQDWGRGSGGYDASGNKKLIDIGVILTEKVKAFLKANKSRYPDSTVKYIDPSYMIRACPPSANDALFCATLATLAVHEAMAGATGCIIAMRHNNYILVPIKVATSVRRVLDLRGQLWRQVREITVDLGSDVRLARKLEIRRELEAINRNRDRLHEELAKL
Procedure, shortened: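 Measures ADP output of PFK (1.25 nM) at 0.1 mM ATP, 0.5 mM F6P, pH 8.0 TEA buffer with 5 mM MgCl2. No-enzyme wells define full inhibition; uninhibited enzyme wells define zero.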

[2] = biological target: Ubiquitin carboxyl-terminal hydrolase 1 (Homo sapiens) (UniProt O94782); assay: Inhibitors of USP1/UAF1: Pilot qHTS (AID 504865);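 further: rhodamine fluorescence freed from ubiquitin-rhodamine substrate followed over time; top concentration of the series differs between compounds; on the % scale 0 is the no-effect control and ±100 the full control effect; nearly all actives have a fitted effect of over 35% in size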
Chain of Ubiquitin carboxyl-terminal hydrolase 1 (Homo sapiens) (O94782 whole entry, looked up): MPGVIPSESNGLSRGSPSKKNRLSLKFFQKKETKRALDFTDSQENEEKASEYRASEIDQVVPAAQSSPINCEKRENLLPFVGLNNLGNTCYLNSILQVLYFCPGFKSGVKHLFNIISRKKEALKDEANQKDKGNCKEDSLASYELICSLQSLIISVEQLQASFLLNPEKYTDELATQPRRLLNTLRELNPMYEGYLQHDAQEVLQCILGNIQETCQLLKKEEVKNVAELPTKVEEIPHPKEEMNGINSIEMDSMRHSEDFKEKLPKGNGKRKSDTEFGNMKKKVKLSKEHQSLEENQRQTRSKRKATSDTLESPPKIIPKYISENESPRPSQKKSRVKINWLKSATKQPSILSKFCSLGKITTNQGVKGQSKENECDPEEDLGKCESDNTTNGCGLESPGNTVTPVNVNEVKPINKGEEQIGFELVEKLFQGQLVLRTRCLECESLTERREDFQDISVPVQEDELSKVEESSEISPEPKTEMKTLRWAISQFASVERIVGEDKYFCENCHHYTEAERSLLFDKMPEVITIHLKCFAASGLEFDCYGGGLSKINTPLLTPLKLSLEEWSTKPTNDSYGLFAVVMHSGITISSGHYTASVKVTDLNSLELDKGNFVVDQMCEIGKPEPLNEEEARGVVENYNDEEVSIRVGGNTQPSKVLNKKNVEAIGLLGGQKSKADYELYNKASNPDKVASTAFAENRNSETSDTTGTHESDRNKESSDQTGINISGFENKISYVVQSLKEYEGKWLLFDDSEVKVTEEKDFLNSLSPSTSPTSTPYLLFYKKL
Procedure, shortened: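 In 50mM HEPES pH 7.8 containing 0.5mM EDTA, 1mM TCEP, 0.1 mg/ml BSA and 0.01% Tween-20, 1nM USP1/UAF1 is exposed to compound for 15 min, then Ub-Rho (150nM final) is added and fluorescence is read over time.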

[3] = biological target: Luciferin 4-monooxygenase (Photinus pyralis) (UniProt P08659); assay: Biochemical firefly luciferase enzyme assay for NPC (AID 624030);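 further: purified P. pyralis luciferase at 10 nM with luciferin and ATP substrate; 0% = DMSO and -100% = full luciferase inhibition by PTC124 control; nearly all actives have a fitted effect of over 70% in size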
Chain of Luciferin 4-monooxygenase (Photinus pyralis) (P08659 whole entry, looked up): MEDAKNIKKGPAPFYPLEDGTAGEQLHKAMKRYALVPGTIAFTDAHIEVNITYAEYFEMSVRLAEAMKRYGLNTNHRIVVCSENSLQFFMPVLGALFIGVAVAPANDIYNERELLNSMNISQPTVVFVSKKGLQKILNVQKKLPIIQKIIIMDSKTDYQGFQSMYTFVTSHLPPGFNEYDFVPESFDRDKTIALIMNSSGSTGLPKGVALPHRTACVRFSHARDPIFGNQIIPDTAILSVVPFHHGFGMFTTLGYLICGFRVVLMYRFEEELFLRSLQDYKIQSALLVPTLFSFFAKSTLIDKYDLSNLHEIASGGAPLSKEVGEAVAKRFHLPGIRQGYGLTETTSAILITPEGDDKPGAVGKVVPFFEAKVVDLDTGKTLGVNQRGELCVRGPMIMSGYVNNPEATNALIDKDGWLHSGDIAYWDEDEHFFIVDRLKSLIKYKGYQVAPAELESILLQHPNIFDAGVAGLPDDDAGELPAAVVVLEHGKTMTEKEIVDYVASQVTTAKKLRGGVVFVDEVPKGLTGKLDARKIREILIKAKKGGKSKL
Procedure, shortened: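 Direct inhibition of firefly luciferase enzyme (10 nM final, 50 mM Tris Acetate) assessed by luminescence within 5 minutes. Percent activity scaled between DMSO and PTC124 positive control, with concentration-effect curves classified by fit quality and response.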

[4] = S16 Schwann cell viability assay (CellTiter-Glo assay) (AID 624031);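 further: native untransfected S16 rat Schwann cells; plate controls were DMSO-treated cells for no effect and cell-free wells for full effect; nearly all actives have a fitted effect of over 70% in size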
Procedure, shortened: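 Counter-screen for cytotoxicity: parental S16 rat Schwann cells lacking the PMP22 reporters, treated 24 h with compound, viability from cellular ATP by CellTiter-Glo luminescence, normalized to DMSO (0%) and no-cell wells.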

[5] = qHTS profiling for inhibitors of Plasmodium falciparum proliferation (AID 504749);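 further: 0% = DMSO vehicle and full inhibition = artemisinin control; nearly all actives have a fitted effect of over 60% in size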; conditions: P. falciparum in erythrocytes, SYBR Green DNA, 72 h, at 28.7 µM (top of the series)
Procedure, shortened: (§1)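 In a 72 h erythrocytic culture (37 C, humidified, 5% CO2) at 2.5% hematocrit and 0.3% starting parasitemia, compounds were tested; SYBR Green I in detergent lysis buffer stained parasite DNA overnight.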

3D7 = assay: as above; conditions: P. falciparum in erythrocytes, SYBR Green DNA, 72 h; series mostly up to 28.7 µM
Procedure, shortened: as §1

7G8 = assay: as above; conditions: P. falciparum in erythrocytes, SYBR Green DNA, 72 h; series mostly up to 28.7 µM
Procedure, shortened: as §1

AA1029 = assay: as above; conditions: P. falciparum in erythrocytes, SYBR Green DNA, 72 h; series mostly up to 28.7 µM
Procedure, shortened: as §1

AS120 = assay: as above; conditions: P. falciparum in erythrocytes, SYBR Green DNA, 72 h; series mostly up to 28.7 µM
Procedure, shortened: as §1

ATS189 = assay: as above; conditions: P. falciparum in erythrocytes, SYBR Green DNA, 72 h; series mostly up to 28.7 µM
Procedure, shortened: as §1

ATS95 = assay: as above; conditions: P. falciparum in erythrocytes, SYBR Green DNA, 72 h; series mostly up to 28.7 µM
Procedure, shortened: as §1

C2A = assay: as above; conditions: P. falciparum in erythrocytes, SYBR Green DNA, 72 h; series mostly up to 28.7 µM
Procedure, shortened: as §1

CP185 = assay: as above; conditions: P. falciparum in erythrocytes, SYBR Green DNA, 72 h; series mostly up to 28.7 µM
Procedure, shortened: as §1

CP191 = assay: as above; conditions: P. falciparum in erythrocytes, SYBR Green DNA, 72 h; series mostly up to 28.7 µM
Procedure, shortened: as §1

CP192 = assay: as above; conditions: P. falciparum in erythrocytes, SYBR Green DNA, 72 h; series mostly up to 28.7 µM
Procedure, shortened: as §1

CP194 = assay: as above; conditions: P. falciparum in erythrocytes, SYBR Green DNA, 72 h; series mostly up to 28.7 µM
Procedure, shortened: as §1

CP201 = assay: as above; conditions: P. falciparum in erythrocytes, SYBR Green DNA, 72 h; series mostly up to 28.7 µM
Procedure, shortened: as §1

CP203 = assay: as above; conditions: P. falciparum in erythrocytes, SYBR Green DNA, 72 h; series mostly up to 28.7 µM
Procedure, shortened: as §1

CP211 = assay: as above; conditions: P. falciparum in erythrocytes, SYBR Green DNA, 72 h; series mostly up to 28.7 µM
Procedure, shortened: as §1

CP215 = assay: as above; conditions: P. falciparum in erythrocytes, SYBR Green DNA, 72 h; series mostly up to 28.7 µM
Procedure, shortened: as §1

CP217 = assay: as above; conditions: P. falciparum in erythrocytes, SYBR Green DNA, 72 h; series mostly up to 28.7 µM
Procedure, shortened: as §1

CP237 = assay: as above; conditions: P. falciparum in erythrocytes, SYBR Green DNA, 72 h; series mostly up to 28.7 µM
Procedure, shortened: as §1

CP238 = assay: as above; conditions: P. falciparum in erythrocytes, SYBR Green DNA, 72 h; series mostly up to 28.7 µM
Procedure, shortened: as §1

CP247 = assay: as above; conditions: P. falciparum in erythrocytes, SYBR Green DNA, 72 h; series mostly up to 28.7 µM
Procedure, shortened: as §1

CP250 = assay: as above; conditions: P. falciparum in erythrocytes, SYBR Green DNA, 72 h; series mostly up to 28.7 µM
Procedure, shortened: as §1

CP252 = assay: as above; conditions: P. falciparum in erythrocytes, SYBR Green DNA, 72 h; series mostly up to 28.7 µM
Procedure, shortened: as §1

CP256 = assay: as above; conditions: P. falciparum in erythrocytes, SYBR Green DNA, 72 h; series mostly up to 28.7 µM
Procedure, shortened: as §1

CP260 = assay: as above; conditions: P. falciparum in erythrocytes, SYBR Green DNA, 72 h; series mostly up to 28.7 µM
Procedure, shortened: as §1

CP262 = assay: as above; conditions: P. falciparum in erythrocytes, SYBR Green DNA, 72 h; series mostly up to 28.7 µM
Procedure, shortened: as §1

CP265 = assay: as above; conditions: P. falciparum in erythrocytes, SYBR Green DNA, 72 h; series mostly up to 28.7 µM
Procedure, shortened: as §1

CP266 = assay: as above; conditions: P. falciparum in erythrocytes, SYBR Green DNA, 72 h; series mostly up to 28.7 µM
Procedure, shortened: as §1

CP268 = assay: as above; conditions: P. falciparum in erythrocytes, SYBR Green DNA, 72 h; series mostly up to 28.7 µM
Procedure, shortened: as §1

CP269 = assay: as above; conditions: P. falciparum in erythrocytes, SYBR Green DNA, 72 h; series mostly up to 28.7 µM
Procedure, shortened: as §1

CP286 = assay: as above; conditions: P. falciparum in erythrocytes, SYBR Green DNA, 72 h; series mostly up to 28.7 µM
Procedure, shortened: as §1

CP291 = assay: as above; conditions: P. falciparum in erythrocytes, SYBR Green DNA, 72 h; series mostly up to 28.7 µM
Procedure, shortened: as §1

CP297 = assay: as above; conditions: P. falciparum in erythrocytes, SYBR Green DNA, 72 h; series mostly up to 28.7 µM
Procedure, shortened: as §1

CP305 = assay: as above; conditions: P. falciparum in erythrocytes, SYBR Green DNA, 72 h; series mostly up to 28.7 µM
Procedure, shortened: as §1

CP315 = assay: as above; conditions: P. falciparum in erythrocytes, SYBR Green DNA, 72 h; series mostly up to 28.7 µM
Procedure, shortened: as §1

CP325 = assay: as above; conditions: P. falciparum in erythrocytes, SYBR Green DNA, 72 h; series mostly up to 28.7 µM
Procedure, shortened: as §1

CP329 = assay: as above; conditions: P. falciparum in erythrocytes, SYBR Green DNA, 72 h; series mostly up to 28.7 µM
Procedure, shortened: as §1

CP335 = assay: as above; conditions: P. falciparum in erythrocytes, SYBR Green DNA, 72 h; series mostly up to 28.7 µM
Procedure, shortened: as §1

DFO2036 = assay: as above; conditions: P. falciparum in erythrocytes, SYBR Green DNA, 72 h; series mostly up to 28.7 µM
Procedure, shortened: as §1

DIV14 = assay: as above; conditions: P. falciparum in erythrocytes, SYBR Green DNA, 72 h; series mostly up to 28.7 µM
Procedure, shortened: as §1

DIV17 = assay: as above; conditions: P. falciparum in erythrocytes, SYBR Green DNA, 72 h; series mostly up to 28.7 µM
Procedure, shortened: as §1

DIV30 = assay: as above; conditions: P. falciparum in erythrocytes, SYBR Green DNA, 72 h; series mostly up to 28.7 µM
Procedure, shortened: as §1

Dd2 = assay: as above; conditions: P. falciparum in erythrocytes, SYBR Green DNA, 72 h; series mostly up to 28.7 µM
Procedure, shortened: as §1

ECU = assay: as above; conditions: P. falciparum in erythrocytes, SYBR Green DNA, 72 h; series mostly up to 28.7 µM
Procedure, shortened: as §1

FAB9 = assay: as above; conditions: P. falciparum in erythrocytes, SYBR Green DNA, 72 h; series mostly up to 28.7 µM
Procedure, shortened: as §1

GB4 = assay: as above; conditions: P. falciparum in erythrocytes, SYBR Green DNA, 72 h; series mostly up to 28.7 µM
Procedure, shortened: as §1

HB3 = assay: as above; conditions: P. falciparum in erythrocytes, SYBR Green DNA, 72 h; series mostly up to 28.7 µM
Procedure, shortened: as §1

ICS = assay: as above; conditions: P. falciparum in erythrocytes, SYBR Green DNA, 72 h; series mostly up to 28.7 µM
Procedure, shortened: as §1

JCK = assay: as above; conditions: P. falciparum in erythrocytes, SYBR Green DNA, 72 h; series mostly up to 28.7 µM
Procedure, shortened: as §1

N140 = assay: as above; conditions: P. falciparum in erythrocytes, SYBR Green DNA, 72 h; series mostly up to 28.7 µM
Procedure, shortened: as §1

P93_24 = assay: as above; conditions: P. falciparum in erythrocytes, SYBR Green DNA, 72 h; series mostly up to 28.7 µM
Procedure, shortened: as §1

P94_40 = assay: as above; conditions: P. falciparum in erythrocytes, SYBR Green DNA, 72 h; series mostly up to 28.7 µM
Procedure, shortened: as §1

PAD = assay: as above; conditions: P. falciparum in erythrocytes, SYBR Green DNA, 72 h; series mostly up to 28.7 µM
Procedure, shortened: as §1

PC15 = assay: as above; conditions: P. falciparum in erythrocytes, SYBR Green DNA, 72 h; series mostly up to 28.7 µM
Procedure, shortened: as §1

PC26 = assay: as above; conditions: P. falciparum in erythrocytes, SYBR Green DNA, 72 h; series mostly up to 28.7 µM
Procedure, shortened: as §1

PC49 = assay: as above; conditions: P. falciparum in erythrocytes, SYBR Green DNA, 72 h; series mostly up to 28.7 µM
Procedure, shortened: as §1

SC27B = assay: as above; conditions: P. falciparum in erythrocytes, SYBR Green DNA, 72 h; series mostly up to 28.7 µM
Procedure, shortened: as §1

TAB109 = assay: as above; conditions: P. falciparum in erythrocytes, SYBR Green DNA, 72 h; series mostly up to 28.7 µM
Procedure, shortened: as §1

TAB113 = assay: as above; conditions: P. falciparum in erythrocytes, SYBR Green DNA, 72 h; series mostly up to 28.7 µM
Procedure, shortened: as §1

TAB165 = assay: as above; conditions: P. falciparum in erythrocytes, SYBR Green DNA, 72 h; series mostly up to 28.7 µM
Procedure, shortened: as §1

W2 = assay: as above; conditions: P. falciparum in erythrocytes, SYBR Green DNA, 72 h; series mostly up to 28.7 µM
Procedure, shortened: as §1

CC[C@@H](C)C(N)C(=O)O (stereo not given in full)
inactive: Potency [1] | Potency [2] | Potency [3] | Potency [4] | activity, negative = inhibition ([5]; parasite line A) 6.94% | activity, negative = inhibition ([5]; parasite line B) 2.73% | Potency (3D7) | Potency (7G8) | Potency (AA1029) | Potency (AS120) | Potency (ATS189) | Potency (ATS95) | Potency (C2A) | Potency (CP185) | Potency (CP191) | Potency (CP192) | Potency (CP194) | Potency (CP201) | Potency (CP203) | Potency (CP211) | Potency (CP215) | Potency (CP217) | Potency (CP237) | Potency (CP238) | Potency (CP247) | Potency (CP250) | Potency (CP252) | Potency (CP256) | Potency (CP260) | Potency (CP262) | Potency (CP265) | Potency (CP266) | Potency (CP268) | Potency (CP269) | Potency (CP286) | Potency (CP291) | Potency (CP297) | Potency (CP305) | Potency (CP315) | Potency (CP325) | Potency (CP329) | Potency (CP335) | Potency (DFO2036) | Potency (DIV14) | Potency (DIV17) | Potency (DIV30) | Potency (Dd2) | Potency (ECU) | Potency (FAB9) | Potency (GB4) | Potency (HB3) | Potency (ICS) | Potency (JCK) | Potency (N140) | Potency (P93_24) | Potency (P94_40) | Potency (PAD) | Potency (PC15) | Potency (PC26) | Potency (PC49) | Potency (SC27B) | Potency (TAB109) | Potency (TAB113) | Potency (TAB165) | Potency (W2)
